Measured values from PubChem BioAssay (NCATS).
Records with an inconclusive call do not appear. Where a call stands in place of a potency, no number is given. Values without a mark were called inactive. Activity calls are given as the source filed them. Calls come from the whole dose curve; as a rule, active = well fitted curve in the direction sought with a large enough effect; inconclusive = small, poorly fitted or top-dose-only effect, or another doubt; inactive = no such curve, though single readings can be large; an effect the other way counts as inactive or inconclusive.

Experiments:
[1] = qHTS of pediatric cancer cell lines to identify multiple opportunities for drug repurposing: Primary screen for NB-EBc1 cells (AID 1347095); note: potency is the fitted concentration of half-maximal effect
In short: (§1)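 Cells seeded at 500-1,000 cells/well in growth media, rested 5 hours at 37 degrees C, 5% CO2, then dosed; MIPE compounds at 11-point (from 0.78 nM) and NPC at 8-point (from 0.59 nM) final concentrations. Viability by CellTiter-Glo luminescence after 48 hours.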

[2] = qHTS of pediatric cancer cell lines to identify multiple opportunities for drug repurposing: Primary screen for NB1643 cells (AID 1347099); note: nearly all actives have a fitted effect of over 50% in size; note: potency is the fitted concentration of half-maximal effect
In short: as §1

[3] = qHTS of pediatric cancer cell lines to identify multiple opportunities for drug repurposing: Primary screen for LAN-5 cells (AID 1347100); note: potency is the fitted concentration of half-maximal effect
In short: (§2)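 Viability after 48 h compound treatment at 37C, 500-1,000 cells/well, read as ATP luminescence with CellTiter-Glo. Primary screens used 11-point (MIPE, 0.78 nM-46 µM) or 8-point (NPC, 0.59 nM-46 µM) final concentrations; follow-up screens used 11-point dilutions.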

[4] = qHTS of pediatric cancer cell lines to identify multiple opportunities for drug repurposing: Primary screen for Rh18 cells (AID 1347102); note: nearly all actives have a fitted effect of over 65% in size; note: potency is the fitted concentration of half-maximal effect
In short: as §2

[5] = qHTS of pediatric cancer cell lines to identify multiple opportunities for drug repurposing: Primary screen for RD cells (AID 1347104); note: nearly all actives have a fitted effect of over 55% in size; note: potency is the fitted concentration of half-maximal effect
In short: as §1

[6] = qHTS of pediatric cancer cell lines to identify multiple opportunities for drug repurposing: Primary screen for control Hh wild type fibroblast cells (AID 1347106);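 note: series mostly up to about 46 µM; a drop in luminescence marks cytotoxicity and a rise apparent proliferation; nearly all actives have a fitted effect of over 55% in size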
In short: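 Cells (500-1,000/well) in growth media were settled 5 h at 37 degrees C, then given compounds for 48 h. Viability was read as CellTiter-Glo luminescence. Primary runs used MIPE at 11 points (0.78 nM-46 µM) and NPC at 8 points (0.59 nM-46 µM); follow-ups used 11 points.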

[7] = qHTS of pediatric cancer cell lines to identify multiple opportunities for drug repurposing: Primary screen for Saos-2 cells (AID 1347097); note: nearly all actives have a fitted effect of over 40% in size; note: potency is the fitted concentration of half-maximal effect
In short: as §1

[8] = qHTS of pediatric cancer cell lines to identify multiple opportunities for drug repurposing: Primary screen for SK-N-SH cells (AID 1347098); note: nearly all actives have a fitted effect of over 65% in size; note: potency is the fitted concentration of half-maximal effect
In short: (§3)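 Cells (500-1,000/well) rested 5 h, then received compounds for 48 h; metabolically active cells were measured by CellTiter-Glo luminescence. Final concentrations spanned up to 46 µM (MIPE, 11-point) or 0.59 nM-46 µM (NPC, 8-point) in primary screens, 11-point in follow-ups.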

[9] = qHTS of pediatric cancer cell lines to identify multiple opportunities for drug repurposing: Primary screen for BT-12 cells (AID 1347101); note: nearly all actives have a fitted effect of over 25% in size; note: potency is the fitted concentration of half-maximal effect
In short: as §3

[10] = qHTS of pediatric cancer cell lines to identify multiple opportunities for drug repurposing: Primary screen for MG 63 (6-TG R) cells (AID 1347105); note: nearly all actives have a fitted effect of over 50% in size; note: potency is the fitted concentration of half-maximal effect
In short: as §1

[11] = qHTS of pediatric cancer cell lines to identify multiple opportunities for drug repurposing: Primary screen for Rh30 cells (AID 1347107); note: series mostly up to about 46 µM; nearly all actives have a fitted effect of over 75% in size
In short: as §2

[12] = qHTS of pediatric cancer cell lines to identify multiple opportunities for drug repurposing: Primary screen for Rh41 cells (AID 1347108); note: nearly all actives have a fitted effect of over 70% in size; note: potency is the fitted concentration of half-maximal effect
In short: as §1

[13] = qHTS of pediatric cancer cell lines to identify multiple opportunities for drug repurposing: Primary screen for OHS-50 cells (AID 1347103); note: nearly all actives have a fitted effect of over 40% in size; note: potency is the fitted concentration of half-maximal effect
In short: as §3

[14] = qHTS of pediatric cancer cell lines to identify multiple opportunities for drug repurposing: Primary screen for U-2 OS cells (AID 1347096); note: nearly all actives have a fitted effect of over 50% in size
In short: as §2

[15] = qHTS of pediatric cancer cell lines to identify multiple opportunities for drug repurposing: Confirmatory screen for NB1643 cells (AID 1347109); note: nearly all actives have a fitted effect of over 45% in size; note: potency is the fitted concentration of half-maximal effect
In short: as §2

[16] = qHTS of pediatric cancer cell lines to identify multiple opportunities for drug repurposing: Confirmatory screen for A673 cells (AID 1347110); note: nearly all actives have a fitted effect of over 65% in size; note: potency is the fitted concentration of half-maximal effect
In short: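 A673 cells at 500-1,000 cells/well were dosed 5 h after plating, in dilution series up to 46 uM final; primary runs used 8 or 11 points and confirmatory runs used 11 points. Viability was read by CellTiter-Glo luminescence after 48 h, against DMSO and 2.3 uM bortezomib controls.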

[17] = qHTS of pediatric cancer cell lines to identify multiple opportunities for drug repurposing: Confirmatory screen for SK-N-MC cells (AID 1347111);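 note: potency is the fitted concentration of half-maximal effect; cells exposed to compound for 48 h before the readout; nearly all actives have a fitted effect of over 70% in size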
In short: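 SK-N-MC cells at 500-1,000 cells/well in growth media were pre-incubated 5 h, then exposed to compounds at 11-point dilutions for 48 h at 37 degrees C, 5% CO2. Viability was read as CellTiter-Glo luminescence.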

[18] = qHTS of pediatric cancer cell lines to identify multiple opportunities for drug repurposing: Confirmatory screen for BT-12 cells (AID 1347112); note: nearly all actives have a fitted effect of over 55% in size; note: potency is the fitted concentration of half-maximal effect
In short: as §2

[19] = qHTS of pediatric cancer cell lines to identify multiple opportunities for drug repurposing: Confirmatory screen for LAN-5 cells (AID 1347113); note: nearly all actives have a fitted effect of over 65% in size; note: potency is the fitted concentration of half-maximal effect
In short: as §2

[20] = qHTS of pediatric cancer cell lines to identify multiple opportunities for drug repurposing: Confirmatory screen for DAOY cells (AID 1347114)
In short: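 Viability measured as metabolically active cells via CellTiter-Glo luminescence following 48 hours of compound exposure, 11-point dilutions in confirmatory testing. 500-1,000 cells/well plated 5 hours before dosing; controls were DMSO and 2.3 µM bortezomib.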

CC(C)(c1ccc(O)cc1)c1ccc(O)cc1
Potency [1]: inactive
Potency [2]: inactive
Potency [3]: inactive
Potency [4]: inactive
Potency [5]: inactive
Potency [6]: inactive

C=CCOc1cc(Cl)ccc1C(=O)NCCN(CC)CC
Potency [1]: inactive
Potency [7]: inactive
Potency [8]: inactive
Potency [2]: inactive
Potency [3]: inactive
Potency [9]: inactive
Potency [4]: inactive
Potency [5]: inactive
Potency [10]: inactive
Potency [6]: inactive
Potency [11]: inactive
Potency [12]: inactive

CC[C@@H]([C@H](C)O)n1ncn(-c2ccc(N3CCN(c4ccc(OC[C@@H]5CO[C@@](Cn6cncn6)(c6ccc(F)cc6F)C5)cc4)CC3)cc2)c1=O
Potency [1]: 21.1 µM (active)
Potency [8]: inactive
Potency [4]: inactive
Potency [13]: 13.8 µM (active)
Potency [6]: inactive
Potency [11]: inactive

O=C(c1ccco1)N1CCNCC1
Potency [1]: inactive
Potency [8]: inactive
Potency [2]: inactive
Potency [3]: inactive
Potency [9]: inactive
Potency [4]: inactive
Potency [13]: inactive
Potency [5]: inactive
Potency [10]: inactive
Potency [6]: inactive
Potency [11]: inactive
Potency [12]: inactive

CC(C(O)c1ccccc1)N(C)CCOC(c1ccccc1)c1ccccc1 (configuration not stated)
Potency [1]: inactive
Potency [8]: 30.7 µM (active)
Potency [9]: 21.9 µM (active)
Potency [13]: 27.6 µM (active)
Potency [10]: inactive
Potency [6]: inactive
Potency [11]: inactive
Potency [12]: inactive

CO[C@]1(NC(=O)CSC(F)F)C(=O)N2C(C(=O)O)=C(CSc3nnnn3CCO)CO[C@H]21
Potency [1]: inactive
Potency [7]: inactive
Potency [8]: inactive
Potency [2]: inactive
Potency [3]: inactive
Potency [9]: inactive
Potency [13]: inactive
Potency [5]: inactive
Potency [10]: inactive
Potency [6]: inactive
Potency [12]: inactive

CC(=O)/C=C/C=C1/C2CCC(C2)C1(C)C (configuration not stated)
Potency [14]: inactive
Potency [7]: inactive
Potency [8]: inactive
Potency [2]: inactive
Potency [3]: inactive
Potency [9]: inactive
Potency [4]: inactive
Potency [13]: inactive
Potency [5]: inactive
Potency [10]: inactive
Potency [6]: inactive
Potency [11]: inactive

CC(=O)O[C@@H]1C(=O)O[C@@H]2[C@H]1OC(=O)[C@@H]2OC(C)=O
Potency [1]: inactive
Potency [7]: inactive
Potency [8]: inactive
Potency [9]: inactive
Potency [4]: inactive
Potency [5]: inactive
Potency [11]: inactive
Potency [12]: inactive
Potency [15]: inactive
Potency [16]: inactive
Potency [17]: 16.5 µM (active)
Potency [18]: inactive
Potency [19]: inactive

C[C@@H](O[C@H]1OCCN(Cc2n[nH]c(=O)[nH]2)[C@H]1c1ccc(F)cc1)c1cc(C(F)(F)F)cc(C(F)(F)F)c1
Potency [1]: 18.8 µM (active)
Potency [7]: 11.9 µM (active)
Potency [8]: 34.4 µM (active)
Potency [9]: 15.5 µM (active)
Potency [4]: 23.7 µM (active)
Potency [13]: 27.6 µM (active)
Potency [5]: 26.6 µM (active)
Potency [6]: inactive
Potency [11]: inactive

CCC1=C[C@@H]2CN(C1)Cc1c([nH]c3ccccc13)[C@@](C(=O)OC)(c1cc3c(cc1OC)N(C)[C@H]1[C@@](O)(C(=O)OC)[C@H](OC(C)=O)[C@]4(CC)C=CCN5CC[C@]31[C@@H]54)C2
Potency [1]: 0.0335 µM (active)
Potency [2]: 2.66 µM (active)
Potency [3]: 0.0084 µM (active)
Potency [9]: 0.0347 µM (active)
Potency [13]: 0.0195 µM (active)
Potency [10]: 0.0211 µM (active)
Potency [11]: inactive
Potency [15]: 0.104 µM (active)
Potency [16]: 0.0117 µM (active)
Potency [17]: 0.0185 µM (active)
Potency [18]: 0.0522 µM (active)
Potency [19]: 0.329 µM (active)
Potency [20]: 0.0329 µM (active)

COc1ccc2c(c1)CCCC2=O
Potency [1]: inactive
Potency [7]: inactive
Potency [8]: inactive
Potency [3]: inactive
Potency [9]: inactive
Potency [4]: inactive
Potency [13]: inactive
Potency [5]: inactive
Potency [10]: inactive
Potency [6]: inactive
Potency [11]: inactive
Potency [12]: inactive

CSc1ccc(/C=C2/C(C)=C(CC(=O)O)c3cc(F)ccc32)cc1
Potency [1]: inactive
Potency [7]: inactive
Potency [8]: inactive
Potency [2]: inactive
Potency [3]: inactive
Potency [9]: inactive
Potency [4]: inactive
Potency [5]: inactive
Potency [10]: inactive
Potency [6]: inactive
Potency [11]: inactive
Potency [12]: inactive

Nc1c2ccccc2nc2ccccc12
Potency [1]: 3.76 µM (active)
Potency [8]: 9.7 µM (active)
Potency [9]: 12.3 µM (active)
Potency [13]: 24.6 µM (active)
Potency [5]: 15 µM (active)
Potency [12]: 16.8 µM (active)
Potency [15]: 4.14 µM (active)
Potency [16]: 6.57 µM (active)
Potency [17]: 3.29 µM (active)
Potency [18]: 3.69 µM (active)
Potency [19]: 3.69 µM (active)

CN1N=C(C(N)=O)CCC1=O
Potency [1]: inactive
Potency [8]: inactive
Potency [2]: inactive
Potency [3]: inactive
Potency [9]: inactive
Potency [4]: inactive
Potency [13]: inactive
Potency [5]: inactive
Potency [10]: inactive
Potency [6]: inactive
Potency [11]: inactive
Potency [12]: inactive

O=C(OCC(O)CO)c1ccccc1Nc1ccnc2c(C(F)(F)F)cccc12 (configuration not stated)
Potency [1]: inactive
Potency [2]: inactive
Potency [3]: inactive
Potency [4]: inactive
Potency [5]: inactive
Potency [10]: inactive
Potency [6]: inactive
Potency [11]: inactive
Potency [12]: inactive

COc1c(C)c2c(c(O)c1C/C=C(\C)CCC(=O)OCCN1CCOCC1)C(=O)OC2
Potency [1]: 0.188 µM (active)
Potency [3]: 0.841 µM (active)
Potency [6]: inactive
Potency [11]: inactive
Potency [12]: inactive
Potency [15]: 1.31 µM (active)
Potency [16]: 3.69 µM (active)
Potency [17]: 1.65 µM (active)
Potency [19]: 1.65 µM (active)

COc1cc(NS(=O)(=O)c2ccc(N)cc2)nc(C)n1
Potency [14]: inactive
Potency [7]: inactive
Potency [8]: inactive
Potency [2]: inactive
Potency [3]: inactive
Potency [9]: inactive
Potency [4]: inactive
Potency [13]: inactive
Potency [5]: inactive
Potency [10]: inactive
Potency [6]: inactive
Potency [11]: inactive
Potency [12]: inactive

Nc1c(I)cc(I)c(C(=O)N(CCC(=O)O)c2ccccc2)c1I
Potency [14]: inactive
Potency [7]: inactive
Potency [8]: inactive
Potency [3]: inactive
Potency [9]: inactive
Potency [4]: inactive
Potency [13]: inactive
Potency [5]: inactive
Potency [10]: inactive
Potency [6]: inactive
Potency [11]: inactive
Potency [12]: inactive
